Source: PMC12431657, “Discovery and mechanistic insights of dibenzoylmethane as a broad spectrum inhibitor of coronavirus” (PLOS Pathogens, 2025)
Structures can show the parent of a compound that is named as a salt. Where two headings read alike, the source gives them in different places. The campaign covered roughly 3,300 compounds. About 95 (3%) showed an effect of 50% or more. Only a selection was taken, and strong results are over-represented in it overall.

Test system: HCoV-229E
Parameters: species or system Huh-7; HTS, protection from HCoV-229E induced cell death, luminescent cell viability (CellCounting-Lite 2.0), inhibition rate
Settings: 24 h post infection, 1 h compound pre-incubation, 10 µM, inhibitor

Row | Structure (SMILES) | 229E Inhibition rate | 229E Inhibition rate (229E Inhibition rate, 24 h)
1 | COC(=O)[C@]1(O)C[C@@H](O)[C@@H](O)[C@H](OC(=O)/C=C/c2ccc(O)c(O)c2)C1 [3-O-Caffeoylquinic acid methyl ester] | 24.2% | –
2 | COc1cc(CCC(=O)O)cc(OC)c1OC [3-(3,4,5-Trimethoxyphenyl)propanoic acid] | 55.1% | –
3 | COc1cc(CCC(=O)O)ccc1O [Dihydroferulic acid] | 28.8% | –
4 | COc1cc(C(=O)O)cc(OC)c1OC [3,4,5-Trimethoxybenzoic acid] | 11.2% | –
5 | C[C@H](CCC(=O)O)[C@H]1CC[C@H]2[C@@H]3[C@H](O)C[C@@H]4CC(=O)CC[C@]4(C)[C@H]3C[C@H](O)[C@]12C [3-Oxocholic acid] | 4.2% | –
6 | CC[C@H](CC[C@@H](C)[C@H]1CC[C@H]2[C@@H]3CC[C@H]4C[C@@H](O)CC[C@]4(C)[C@H]3CC[C@]12C)C(C)C [Stigmastanol] | 12.4% | –
7 | O=c1cc(-c2ccc(O)c(O)c2)oc2cc(O)c([C@@H]3O[C@H](CO)[C@@H](O)[C@H](O)[C@H]3O)c(O)c12 [Isoorientin] | 51.3% | –
8 | O=c1cc(-c2ccc(O)cc2)oc2cc(O)c([C@@H]3O[C@H](CO)[C@@H](O)[C@H](O)[C@H]3O)c(O)c12 [Isovitexin] | 21% | –
9 | COc1cc2oc(-c3ccc(O)cc3)cc(=O)c2c(O)c1[C@@H]1O[C@H](CO)[C@@H](O)[C@H](O)[C@H]1O[C@@H]1O[C@H](CO)[C@@H](O)[C@H](O)[C@H]1O [Spinosin] | 16.9% | –
10 | O=c1cc(-c2ccc(O)cc2)oc2cc(O)c([C@@H]3O[C@H](CO)[C@@H](O)[C@H](O)[C@H]3O[C@@H]3O[C@H](CO)[C@@H](O)[C@H](O)[C@H]3O)c(O)c12 [Meloside A] | 56.2% | –
11 | O=c1cc(-c2ccc(O)cc2)oc2cc(O)c([C@@H]3O[C@H](CO)[C@@H](O)[C@H](O)[C@H]3O[C@@H]3OC[C@H](O)[C@H](O)[C@H]3O)c(O)c12 [Isovitexin 2''-O-arabinoside] | 22.1% | –
12 | O=c1cc(-c2ccc(O)c(O)c2)oc2cc(O[C@@H]3O[C@H](CO)[C@@H](O)[C@H](O)[C@H]3O)c(O)c(O)c12 [6-Hydroxyluteolin 7-glucoside] | 5.1% | –
13 | O=c1cc(-c2ccc(O)c(O)c2)oc2c([C@@H]3O[C@H](CO)[C@@H](O)[C@H](O)[C@H]3O)c(O)cc(O)c12 [Orientin] | 55% | –
14 | O=c1cc(-c2ccc(O)cc2)oc2c([C@@H]3O[C@H](CO)[C@@H](O[C@@H]4O[C@H](CO)[C@@H](O)[C@H](O)[C@H]4O)[C@H](O)[C@H]3O)c(O)cc(O)c12 [4”-O-Glucosylvitexin] | 19% | –
15 | O=c1cc(-c2ccc(O)c(O)c2)oc2c([C@@H]3O[C@H](CO)[C@@H](O)[C@H](O)[C@H]3O[C@H]3O[C@@H](CO)[C@@H](O)[C@@H](O)[C@@H]3O)c(O)cc(O)c12 [2"-O-beta-L-galactopyranosylorientin] | 6.8% | –
16 | O=C(O)[C@H](O)[C@@H](O)C(=O)O [L-Tartaric acid] | – | 17.2%
17 | CCOC(=O)CC(C)O (stereo not drawn) [Ethyl 3-hydroxybutyrate] | 11.8% | –
18 | CN1c2ccccc2C(=O)N2CCc3c([nH]c4ccccc34)C21 (racemic) [(±)-Evodiamine] | 18.7% | –
19 | CCCCC/C=C/C=C/C(=O)NCC(C)C [Pellitorine] | 14.2% | –
20 | O=C(O)c1ccc(C(=O)O)cc1 [Terephthalic acid] | 10.1% | –
21 | O=C(O)c1ccncc1 [Isonicotinic acid] | 55% | –

Row | Structure (SMILES) | 229E Inhibition rate | 229E Inhibition rate (229E Inhibition rate, 24 h)
22 | O=C(O)c1ccccc1 [Benzoic acid] | 11.6% | –
23 | O=C(O)c1c(O)cccc1O [2,6-Dihydroxybenzoic acid] | 10.3% | –
24 | C=C(CO)C(=O)O[C@H]1CC(=C)[C@@H]2C[C@H](O)C(=C)[C@@H]2[C@H]2OC(=O)C(=C)[C@@H]21 [Cynaropicrin] | 8.5% | –
25 | O=C(O)CNC(=O)c1ccccc1 [Hippuric acid] | 8.9% | –
26 | Cc1ccccc1C(=O)NCC(=O)O [2-(2-Methylbenzamido)acetic acid] | 54.8% | –
27 | Cc1ccccc1C(=O)O [o-Toluic acid] | 0% | –
28 | CCOC(=O)/C=C/c1ccc(O)cc1 [p-Coumaric Acid Ethyl Ester] | 23% | –
29 | O=C1Cc2ccccc2N1 [Oxindole] | 15.9% | –
30 | O=C1C=CC[C@@H]2[C@H]3CCCN4CCC[C@@H](CN12)[C@@H]34 [Sophocarpine (monohydrate)] | – | 23.9%
31 | COc1ccc(C2COc3cc(O)ccc3C2)c(O)c1OC (stereo not drawn) [Isomucronulatol] | 9.8% | –
32 | COc1ccc(C(=O)O)cc1 [p-Anisic acid] | 5.8% | –
33 | Oc1cc(O)c2c(c1)O[C@H](c1cc(O)c(O)c(O)c1)[C@H](O)C2 [(-)-Epigallocatechin] | 10.4% | –
34 | Oc1cc(O)c2c(c1)O[C@@H](c1cc(O)c(O)c(O)c1)[C@H](O)C2 [(-)-Gallocatechin] | 16.1% | –
35 | Oc1cc(O)c2c(c1)O[C@H](c1cc(O)c(O)c(O)c1)[C@@H](O)C2 [(+)-Gallocatechin] | 54.1% | –
36 | O=C(O)CC(O)(CC(=O)O)C(=O)O [Sodium citrate (dihydrate)] | – | 0%
37 | CC(C)C1=Cc2ccc3c(c2C(=O)C1=O)CCCC3(C)C [Miltirone] | 4.2% | –
38 | O=C(O)Cc1cccc(O)c1 [3-Hydroxyphenylacetic acid] | 11% | –
39 | C=C1C[C@@]2(O)O[C@@]3(C[C@H]2C(C)C)[C@@H](C)CC[C@@H]13 [Curcumol] | 11.7% | –
40 | CC1=C[C@]2(O)O[C@@]3(CC2=C(C)C)[C@@H](C)CC[C@@H]13 [Curcumenol] | 64.3% | –
41 | C=C1C[C@]2(O)O[C@@]3(CC2=C(C)C)[C@@H](C)CC[C@@H]13 [Isocurcumenol] | 10.7% | –
42 | O=C1CCCCC1=O [1,2-Cyclohexanedione] | 20.8% | –
